Pf apPOL inh = Pf-apPOL DNA polymerase inhibition; Recombinant Pf-apPOL, molecular beacon fluorescence, 1.5 h; inhibition, % at 10 µM; 210,000 compounds, 0.25% hits
mHTT CaM bind = inhibitors of human mutant huntingtin-calmodulin interaction; P42858; AlphaScreen His-mHTT/GST-CaM binding, luminescence; inhibition, % at 15 µM; 190,000 compounds, 3.6% hits; AID 1671202
Of the large screens only hits and unclear results are named; the others gave an inactive call; ! = not active in a repeat. Only some compounds are listed: those with a hit (about 3.6% of all), similar ones and a draw of the others. Rule as the data show it: active = inhibition above about 50%; inactive = the rest.

CCn1c2ccccc2c2cc(C3C(C#N)=C(N)Oc4n[nH]c(COC)c43)ccc21 (centres undefined)	mHTT CaM bind 65
CCOc1c(O)ccc(C2Oc3ccccc3C3CC(c4cccs4)=NN32)c1[N+](=O)[O-] (centres undefined)	mHTT CaM bind 54
Cc1ccc(CNC(=O)C2Oc3ccccc3NC2=O)cc1 (centres undefined)	none
COc1ccc(CNC(=O)C2CCCN(c3ccncc3)C2)cc1OC (centres undefined)	none
COc1ccc(CNc2ccc(F)c(Cl)c2)c(OC)c1	none
Cc1nc(C)c(-c2nnc(NC(=O)CCOc3ccccc3)o2)s1	mHTT CaM bind 63.6
CCCC(=O)Nc1c(-c2ccc(C)cc2)nc2cc(C)ccn12	none
O=C(Cc1cccs1)NCCOc1ccc2nnc(-c3ccc(F)cc3)n2n1	none
CC(=NO)c1ccc(Sc2ccccc2)cc1	none (no result: mHTT CaM bind)
CC1=NN(c2cc(Cl)c(S(=O)(=O)O)cc2Cl)C(=O)C1	none
COc1cc(NC(=O)N2c3ccccc3Sc3ccccc32)cc(OC)c1	none
O=C(CSc1n[nH]c(-c2ccncc2)n1)c1ccc(O)c(O)c1	mHTT CaM bind 84!
O=C(Cc1c(C(=O)O)[nH]c2ccc(Cl)cc12)NC1CC1	none
CC(Oc1ccccc1)C(=O)Nc1ccc(-n2nncc2-c2ccccc2)cc1 (centres undefined)	none
Cc1cc2c(cc1C)NC(CC(=O)Nc1cccc(C(=O)O)c1)C(=O)N2 (centres undefined)	none
CN1C(=O)C(CC(=O)NC2CCCC2)Sc2ncccc21 (centres undefined)	none
COc1ccc(Oc2coc3c(CN4CCCCCC4)c(O)ccc3c2=O)cc1	mHTT CaM bind 97.0
Oc1ccccc1C1Oc2ccccc2C2CC(c3cccs3)=NN21 (centres undefined)	mHTT CaM bind 51
O=C(Cc1ccc(F)cc1)Nc1ncccn1	none
Clc1cccc(-c2cn3ccccc3n2)c1	none
CC(C)(C)n1nc2c(c1NC(=O)c1c(F)cccc1F)CSC2	none
Cn1ccc2c(-c3ccc(F)nc3)cc3c(c21)C1CCC3C1 (centres undefined)	none
COc1cc(/C=C2\NC(=O)NC2=O)cc(Cl)c1OCc1ccc(C(=O)O)cc1	none
O=C1OC(c2ccc(Oc3ccccc3)cc2)=C/C1=C\c1ccco1	mHTT CaM bind 78.0
O=C(Nc1nccs1)C1CCN(C(=O)NCc2cccs2)CC1	none
Cc1cc([N+](=O)[O-])ccc1NC1CC(O)C(O)C(C)O1 (centres undefined)	none
Cc1ccnc(Nc2nc(-c3ccccc3)cs2)c1	none
O=C(Nc1ccccc1Br)N1CCn2cccc2C1Cc1ccccc1 (centres undefined)	mHTT CaM bind 52
Cc1ccnc(NC(=O)C2CCCN(c3cc(-n4cccn4)ncn3)C2)c1 (centres undefined)	none
Cc1nc2c(C(=O)NC3CCCC3)cnn2c(C)c1Cc1ccc(Cl)cc1	none
O=C(NCc1cccs1)c1ccc(S(=O)(=O)NCc2ccc3c(c2)OCO3)o1	none
Cc1ccnc(NC(c2ccccc2C)c2ccc3cccnc3c2O)c1 (centres undefined)	mHTT CaM bind 99.0
Cc1c(C(=O)NCc2ccco2)c(C(F)(F)F)nn1C1CCCN(C(C)C)C1 (centres undefined)	none
Cc1ccnc(N2CCC(C(=O)Nc3ccc(Cl)cc3C)CC2)n1	none
CCCC=C1OC(=O)C2=C1CCC=C2	none (no result: mHTT CaM bind)
CC(C)c1cc(C2CCCN2C(=O)c2cc(F)c(F)cc2Cl)on1 (centres undefined)	none
CC1CC(C)CN(S(=O)(=O)N2CCCC(C(=O)NC3CCCCCCC3)C2)C1 (centres undefined)	none
O=C(CN1C(=O)c2ccccc2C1=O)Nc1ccccc1-c1ccccc1	none
Cn1c(N2CCC(C(=O)N3CCN(Cc4ccccc4)CC3)CC2)cc(=O)n(C)c1=O	none
C=CCNC(=O)c1c[nH]c2ccc(S(=O)(=O)N(C)c3ccc(Cl)cc3)cc2c1=O	mHTT CaM bind 53.0
CCCCNC(=O)n1cc(Cl)cn1	none (no result: Pf apPOL inh)
O=[N+]([O-])c1ccccc1CNc1ccc(F)c(F)c1	none
COc1cccc(CN2CCCCC2c2nc(-c3ccncc3)no2)c1 (centres undefined)	none
COc1ccccc1NC(=O)Nc1ccc(Cl)c(Cl)c1	none
O=C(O)C1CSC(c2ccc(Cl)c(Cl)c2)N1 (centres undefined)	none
CC1Oc2ccccc2C=C1/C=C(\C#N)C(=O)NC1CCS(=O)(=O)C1 (centres undefined)	none
CN(C)C=CC(=N)SCc1c(F)cccc1Cl	none (no result: mHTT CaM bind)
CC(C)C(=O)NC(c1ccccc1)c1ccc2cccnc2c1O (centres undefined)	mHTT CaM bind 100.0
COc1cccc(C(=O)N2CCN(c3cc(C)cc(C)c3)C(=O)C2C)c1 (centres undefined)	none
Cc1nc2ncccn2c1-c1csc(Nc2ccccn2)n1	mHTT CaM bind 73.0
N#CC1=C(N)n2c(s/c(=C\c3ccco3)c2=O)=C(C#N)C1c1ccco1 (centres undefined)	none
COc1cc(/C=C2/C(=O)N(c3ccc(Cl)c(Cl)c3)N=C2C)ccc1OCC(=O)O	mHTT CaM bind 51.0
O=C(Cc1cccs1)Nc1cccn2nc(C3CC3)nc12	Pf apPOL inh 61
CCCN1C(=O)Cc2cc(C(=O)N3CCN(c4cccc(C)c4C)CC3)ccc21	mHTT CaM bind 55
O=[N+]([O-])c1cc2c(cc1C=Nc1ccc(O)c(-c3nc4ccccc4[nH]3)c1)OCO2	mHTT CaM bind 65
COc1cccc2c1OC(c1ccccc1Cl)N1N=C(c3ccco3)CC21 (centres undefined)	none
CC1CCN(c2nnc(C(=O)NCc3ccccn3)c3ccccc23)CC1	none
COCCn1cc2c3c(cccc31)CN(C(=O)COc1ccc(F)cc1)CC2	mHTT CaM bind 56
COc1ccc(OC)c(NC(=O)N2CCc3cn(C)c4cccc(c34)C2)c1	mHTT CaM bind 62
CC(=O)N1CC(C(=O)NCc2ccccn2)CCC1c1ccc(F)c(C)c1 (centres undefined)	mHTT CaM bind 80.3
O=C(Cn1ccc2ccccc2c1=O)NCCC(=O)N1CCC2(CC1)OCCO2	none
COc1cccc(C(=O)NC(c2ccccc2)c2cc(Cl)c3cccnc3c2O)c1 (centres undefined)	mHTT CaM bind 54.0
O=S(=O)(c1cccn2cnnc12)N(Cc1cccc(F)c1)c1ccc(F)cc1	mHTT CaM bind 51
COc1ccc(OC)c(CNS(=O)(=O)c2ccc3[nH]c4c(c3c2)CCCCC4)c1	mHTT CaM bind 85
Cc1ccc(-c2nc3cc(C)ccn3c2NC(=O)C(Cl)Cl)cc1	mHTT CaM bind 57
O=C(CCCOc1ccccc1)N1CCN(Cc2ccccc2)CC1	none
COc1cccc(NC(=O)c2ccc(Br)o2)c1	none
Cc1ccnc(Nc2nc(-c3ccc(O)c(O)c3)cs2)c1	mHTT CaM bind 92.0
COc1ccccc1-c1nc(C2CCN(C(=O)c3cc(F)ccc3Cl)CC2)no1	none
Cn1ccc2c(-c3cccc4ccccc34)cc3c(c21)C1CCC3C1 (centres undefined)	none

Screening results (PubChem BioAssay)
